From article PMC11062922 (Nature Chemical Biology, 2023)
Read-outs that look alike come from different tables or passages of the source.

Columns and labels:
Parameters in all cases: species or system human, MV4-11 + K-562 + COLO205 + SK-N-BE2 + OVCAR-8
BMPR2 = settings: read-out: apparent Kd, compound concentrations: 100 nM and 1000 nM (sheet 'Samples'), n = 1
CAMK4 = settings: read-out: apparent Kd, n = 1
COX5A = settings: read-out: apparent Kd, n = 1
CSNK1G3 = settings: read-out: apparent Kd, compound concentrations: 100 nM and 1000 nM (sheet 'Samples'), n = 1
MST1R = settings: read-out: apparent Kd, n = 1
SIK3 = settings: read-out: apparent Kd, n = 1
TAOK3 = settings: read-out: apparent Kd, n = 1
MAP2K6 = settings: read-out: apparent Kd, n = 1
PRKX;PRKY = settings: read-out: apparent Kd, n = 1
ACAD8 = settings: read-out: apparent Kd, n = 1
VDAC3 = settings: read-out: apparent Kd, n = 1
DCTPP1 = settings: read-out: apparent Kd, n = 1
DDR2 = settings: read-out: apparent Kd; compound concentrations: 100 nM and 1000 nM (sheet 'Samples'), CATDS: 5.5525356317498699E-2; n = 1
CAMK2D = settings: read-out: apparent Kd; compound concentrations: 100 nM and 1000 nM (sheet 'Samples'), CATDS: 2.4491980048065101E-2; n = 1
LIMK1 = settings: read-out: apparent Kd, n = 1
NEK3 = settings: read-out: apparent Kd, n = 1
TBK1 = settings: read-out: apparent Kd; compound concentrations:100 nM and 1000 nM (sheet 'Samples'); n = 1
ERN1 = settings: read-out: apparent Kd, n = 1
MET = settings: read-out: apparent Kd; compound concentrations:100 nM and 1000 nM (sheet 'Samples'); n = 1
[1] = compound concentrations:100 nM and 1000 nM (sheet 'Samples')

SMILES: O=C(O)C(F)(F)F.O=C(O)C(F)(F)F.O=c1[nH]ccc2nc(N[C@@H]3CCCNC3)nc(Nc3ccc(S(=O)(=O)N4CCOCC4)cc3)c12.O=c1[nH]ccc2nc(N[C@@H]3CCCNC3)nc(Nc3ccc(S(=O)(=O)N4CCOCC4)cc3)c12 [GSK2177277A]
- potency estimated from few doses (BMPR2; CATDS: 8.2432165271610295E-3): 0.514 µM
- potency estimated from few doses (CAMK4; compound concentrations: 100 nM and 1000 nM (sheet 'Samples'), CATDS: 6.74489650552607E-3): 1.19 µM
- potency estimated from few doses (COX5A; compound concentrations: 100 nM and 1000 nM (sheet 'Samples'), CATDS: 6.6138643227552996E-3): 1.31 µM
- potency estimated from few doses (CSNK1G3; CATDS: 7.8894585802162295E-3): 0.605 µM
- potency estimated from few doses (MST1R; compound concentrations: 100 nM and 1000 nM (sheet 'Samples'), CATDS: 6.3226356559210701E-3): 1.69 µM
- potency estimated from few doses (SIK3; compound concentrations: 100 nM and 1000 nM (sheet 'Samples'), CATDS: 6.8651363479693096E-3): 1.09 µM
- potency estimated from few doses (TAOK3; compound concentrations: 100 nM and 1000 nM (sheet 'Samples'), CATDS: 6.2703295867196796E-3): 1.77 µM

SMILES: CCn1c(-c2nonc2N)nc2c(C#CC(C)(C)O)nc(O[C@@H](CN)c3ccccc3)cc21.O=C(O)C(F)(F)F [GSK1007102B]
- potency estimated from few doses (MAP2K6; [1]): 1.69 µM
- potency estimated from few doses (PRKX;PRKY; [1]): 0.0835 µM

SMILES: FC(F)(F)c1ccc(-c2ncn(CCCN3CCOCC3)c2-c2ccncc2)cc1 [SB-217780]
- potency estimated from few doses (ACAD8; compound concentrations: 100 nM and 1000 nM (sheet 'Samples'), CATDS: 0.18065047008749499): 2.21 µM

SMILES: COc1ccc(-c2cc3c(N)ncnc3o2)cc1 [GW642138X]
- potency estimated from few doses (ACAD8; compound concentrations: 100 nM and 1000 nM (sheet 'Samples'), CATDS: 9.2281876473195495E-2): 2.17 µM
- potency estimated from few doses (VDAC3; compound concentrations: 100 nM and 1000 nM (sheet 'Samples'), CATDS: 9.45617395095774E-2): 2.06 µM

SMILES: O=C1N=C(NCc2cccs2)O/C1=C\c1ccc2ncccc2c1 [RO4624208-000]
- potency estimated from few doses (DCTPP1; compound concentrations: 100 nM and 1000 nM (sheet 'Samples'), CATDS: 5.0969349281877803E-2): 1.27 µM

SMILES: Cc1cccc(Nc2nc(N[C@H]3CCNC3)ncc2C(N)=O)c1.Cl [GSK2197149A]
- potency estimated from few doses (DCTPP1; [1]): 1.15 µM

SMILES: CN(c1ccc(NC(=O)NCCN2CCOCC2)cc1)c1ccnc(Nc2ccc(CS(C)(=O)=O)cc2)n1.Cl [GW830365A]
- potency estimated from few doses (DDR2): 0.94 µM

SMILES: c1ccc(-c2n[nH]cc2Nc2ccnc3ccccc23)nc1 [GW694077X]
- potency estimated from few doses (DCTPP1; compound concentrations: 100 nM and 1000 nM (sheet 'Samples'), CATDS: 2.52871729428043E-2): 1.4 µM

SMILES: O=C(O)C(F)(F)F.O=c1[nH]ccc2nc(N[C@@H]3CCNC3)nc(Nc3cc(Cl)cc(Cl)c3)c12 [GSK2188764A]
- potency estimated from few doses (CAMK4; [1]): 0.977 µM

SMILES: COc1cc[nH]c1/C=C1\C(=O)Nc2ccc(F)c(C#CC3(O)CCNCC3)c21.Cl [RO0282986-001]
- potency estimated from few doses (CAMK2D): 0.142 µM
- potency estimated from few doses (MAP2K6; compound concentrations: 100 nM and 1000 nM (sheet 'Samples'), CATDS: 9.6893915598830205E-3): 1.5 µM

SMILES: COc1cc(Nc2nccc(N3CCC(NC(=O)c4cccc(NC(C)=O)c4)C3)n2)cc(OC)c1OC (centres unmarked) [GSK1379754A]
- potency estimated from few doses (LIMK1; compound concentrations: 100 nM and 1000 nM (sheet 'Samples'), CATDS: 8.2781561075995602E-2): 1.83 µM

SMILES: CCn1c(-c2cccnc2O)nc2cnccc21 [SB-736715]
- potency estimated from few doses (CSNK1G3; CATDS: 1.22763705207965E-2): 2.06 µM
- potency estimated from few doses (MST1R; compound concentrations: 100 nM and 1000 nM (sheet 'Samples'), CATDS: 1.2580908946689701E-2): 1.93 µM

SMILES: c1cnn2ncc(-c3ccnc(Nc4ccc5c(c4)OCCO5)n3)c2c1 [GW806290X]
- potency estimated from few doses (NEK3; compound concentrations: 100 nM and 1000 nM (sheet 'Samples'), CATDS: 2.00420212482838E-2): 2 µM

SMILES: CC(C)Nc1cc(-c2ccc3c(N)n[nH]c3c2)nc(N)n1 [GSK2221681A]
- potency estimated from few doses (PRKX;PRKY; [1]): 1.27 µM

SMILES: O=C(O)C(F)(F)F.O=c1[nH]ccc2nc(N[C@@H]3CCNC3)nc(Nc3ccc4c(c3)S(=O)(=O)CC4)c12 [GSK2181306A]
- potency estimated from few doses (BMPR2; CATDS: 3.4513086619766098E-2): 0.0687 µM
- potency estimated from few doses (CSNK1G3; CATDS: 9.3335280079581504E-3): 1.06 µM

SMILES: NC(=O)c1cc(-c2ccccc2)cc2c(C3CCNCC3)c[nH]c12 [GSK301362A]
- potency estimated from few doses (ACAD8; [1]): 1.75 µM
- potency estimated from few doses (TAOK3; [1]): 1.57 µM

SMILES: CC(C)Oc1ccc2c(-c3ccnc(Nc4ccc(N5CCN(C)CC5)cc4)n3)cnn2n1 [GW696155X]
- potency estimated from few doses (LIMK1; [1]): 0.576 µM
- potency estimated from few doses (NEK3; [1]): 0.421 µM
- potency estimated from few doses (TBK1): 0.621 µM

SMILES: CN(C)C(=O)/C(C#N)=C/c1ccc(-c2nc3cnc4[nH]ccc4c3n2C2CCCCC2)o1 [FM-381]
- potency estimated from few doses (COX5A; [1]): 0.756 µM

SMILES: CCC(CC)(CC)n1cnc2c(N)ncnc21 [SKF-97620]
- potency estimated from few doses (CSNK1G3; CATDS: 2.4754449130961701E-2): 1.82 µM

SMILES: O=C(Nc1n[nH]c2nc(-c3ccccc3O)ccc12)C1CC1 [SB-711880]
- potency estimated from few doses (ERN1; [1]): 1.7 µM
- potency estimated from few doses (MAP2K6; [1]): 1.81 µM

SMILES: Cl.Cn1c(=O)c(Cc2ccccc2F)cc2cnc(NC3CCOCC3)nc21 [RO3305377-001]
- potency estimated from few doses (CAMK4; compound concentrations: 100 nM and 1000 nM (sheet 'Samples'), CATDS: 1.6194401739627301E-2): 2.15 µM

SMILES: Nc1nc(-c2ccc3c(N)n[nH]c3c2)cc(N2CCCC(NC(=O)c3ccccc3)C2)n1 (centres unmarked) [GSK2286775B]
- potency estimated from few doses (CAMK4; [1]): 1.09 µM
- potency estimated from few doses (MET): 2.25 µM
- potency estimated from few doses (MST1R; [1]): 2.25 µM
- potency estimated from few doses (TBK1): 0.342 µM

SMILES: O=C1N=C(NCCc2ccccc2Cl)S/C1=C\c1ccc2ncccc2c1 [RO4498484-000]
- potency estimated from few doses (PRKX;PRKY; compound concentrations: 100 nM and 1000 nM (sheet 'Samples'), CATDS: 5.9384973682941697E-2): 1.83 µM

SMILES: CC(C)N1CC(=O)N(C)c2cnc(Nc3cccc(S(=O)(=O)CCN4CCOCC4)c3)nc21 [BI00009348]
- potency estimated from few doses (BMPR2; CATDS: 7.5564324360796103E-2): 0.646 µM

SMILES: COc1cccc(C2=C(c3c(C)n(C)c4ccccc34)C(=O)NC2=O)c1 [RO3300167-000]
- potency estimated from few doses (ERN1; compound concentrations: 100 nM and 1000 nM (sheet 'Samples'), CATDS: 7.9309280446682603E-2): 1.54 µM

SMILES: Cc1occc1-c1nc(N)c(OC[C@@H](N)Cc2c[nH]c3ccccc23)cc1-c1cc2c(C)n[nH]c2cn1 [GSK1660450B]
- potency estimated from few doses (COX5A; [1]): 0.824 µM
- potency estimated from few doses (SIK3; [1]): 0.154 µM
- potency estimated from few doses (TAOK3; [1]): 0.076 µM
- potency estimated from few doses (VDAC3; [1]): 0.102 µM
